A short description of test [1]: optical density shifts of acrAB sulA E. coli – strain DRC41, OD650, 48 h, E. coli filamentation inducer project, primary screen (AID 1152).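 Also: E. coli MC1000 strain DRC41 lacking acrAB efflux pump and sulA.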 Particulars: higher = more signal, called active from +8 up or from −8 down.
A short description of test [2]: probe aLefty1 binding on compound microarray – biochemical, small-molecule microarray, 635/667 nm fluorescence, primary screen (AID 1153).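 Also: score merges spot fluorescence with signal-to-noise ratio from the scanned slide images.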 Particulars: higher = more signal.
Test [3] is described as follows: plasmodial surface anion channel blockers, osmotic lysis – cell-based, P. falciparum Indochina, OD700, 1 h, primary screen (AID 1154). Particulars: P. falciparum Indochina infected RBC osmotic lysis, higher = more signal, called active from +8 up or from −8 down.
The nature of test [4]: plasmodial surface anion channel blockers, osmotic lysis – cell-based, P. falciparum Indochina, OD700, 2 h, primary screen (AID 1155).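 Also: lysis reports solute entry through the parasite surface anion channel PSAC.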 Particulars: P. falciparum Indochina infected erythrocytes, higher = more signal, called active from +8 up or from −8 down.
Test [5] can be described thus: changes in parasitized red cell lysis, either direction – P. falciparum Indochina, OD700, 3 h, PSAC antagonist project, primary screen (AID 1156). As to conditions: P. falciparum-infected erythrocytes, osmotic lysis, higher = more signal, called active from +8 up or from −8 down.
Test [6] can be described thus: plasmodial surface anion channel blockers, osmotic lysis – cell-based, P. falciparum Indochina, OD700, 18 h, primary screen (AID 1157). Particulars: P. falciparum Indochina infected erythrocytes, osmotic lysis OD700, 18 h; higher = more signal, called active from +8 up or from −8 down.
The nature of test [7]: S6 kinase pathway phospho-S6 level changes – cell-based, A549, cytoblot, luminescence, serum-stimulated, primary screen (AID 1158).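 Also: serum-stimulated A549 lung adenocarcinoma cells; signal is phosphorylated S6 detected by cytoblot immunostaining with HRP secondary.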 Particulars: 5 h, higher = more signal.
In test [8] the target is NADPH oxidase 2 (Homo sapiens) (UniProt P04839). Briefly: compounds shifting NOX2 Amplex Red fluorescence – cell-based, HEK293-NOX2, PMA-stimulated, NOX inhibitor project, primary screen (AID 1159). Also: test concentration not given here. As to conditions: 45 min, higher = more signal, called active from +8 up or from −8 down.
NADPH oxidase 2 (Homo sapiens), sequence (P04839 whole entry, looked up): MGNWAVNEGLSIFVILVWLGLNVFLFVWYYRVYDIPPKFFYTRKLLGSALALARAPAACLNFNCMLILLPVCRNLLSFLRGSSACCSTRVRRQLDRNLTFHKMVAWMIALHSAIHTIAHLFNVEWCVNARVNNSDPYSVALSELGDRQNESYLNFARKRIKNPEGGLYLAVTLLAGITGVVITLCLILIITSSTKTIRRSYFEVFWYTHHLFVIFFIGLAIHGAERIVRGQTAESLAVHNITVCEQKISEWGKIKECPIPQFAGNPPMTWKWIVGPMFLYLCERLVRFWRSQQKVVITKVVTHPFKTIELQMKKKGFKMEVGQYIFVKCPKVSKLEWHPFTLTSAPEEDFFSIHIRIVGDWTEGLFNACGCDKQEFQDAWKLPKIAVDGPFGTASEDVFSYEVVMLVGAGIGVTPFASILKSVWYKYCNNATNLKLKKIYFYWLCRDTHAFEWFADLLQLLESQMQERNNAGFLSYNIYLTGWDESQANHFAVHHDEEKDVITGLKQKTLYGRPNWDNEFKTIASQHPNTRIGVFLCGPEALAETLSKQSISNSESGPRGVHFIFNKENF
Test [9] addresses NADPH oxidase 4 (Homo sapiens) (UniProt Q9NPH5). Briefly: compounds shifting NOX4 Amplex Red fluorescence – cell-based, HEK293-NOX4, tetracycline-induced, NOX inhibitor project, primary screen (AID 1160). Particulars: HEK293-NOX4, Amplex Red H2O2 fluorescence, 45 min; higher = more signal, called active from +8 up or from −8 down.
Test [10] concerns the target NADPH oxidase 5 (Homo sapiens) (UniProt Q96PH1). As to the kind of experiment: compounds shifting NOX5 Amplex Red fluorescence – cell-based, HEK293-NOX5, NOX inhibitor project, primary screen (AID 1161). As to conditions: HEK293-NOX5, ionomycin, 45 min, higher = more signal.
A short description of test [11]: compound effects on lung adenocarcinoma cell viability – A549, calcein-AM fluorescence, 48 h, basal, profiling panel (AID 1162). Also: test concentration not given here. Particulars: higher = more signal.
A short description of test [12]: compound effects on differentiated 3T3-L1 adipocyte viability – cell-based, 3T3-L1 adipocytes, calcein-AM fluorescence, 48 h, basal, profiling panel (AID 1163). Also: test concentration not given here. As to conditions: 3T3-L1 adipocytes viability, higher = more signal.
The nature of test [13]: compound effects on hepatocellular carcinoma cell viability – HepG2, calcein-AM fluorescence, 48 h, basal, profiling panel (AID 1164). Also: test concentration not given here. Particulars: higher = more signal.
Test [14] can be described thus: compound effects on multiple myeloma cell viability – MM1S, calcein-AM fluorescence, 48 h, basal, profiling panel (AID 1165). Also: test concentration not given here. As to conditions: higher = more signal.
The nature of test [15]: calcein-AM signal in unstimulated myeloma cells – cell-based, calcein-AM fluorescence, 48 h, PK04 Diversity Set, profiling panel (AID 1166).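 Also: cells grown under basal conditions without added stimulus; test concentration not given here.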 As to conditions: RPMI8226 myeloma viability, higher = more signal.
Test [16] can be described thus: JC-1 mitochondrial signal, unstimulated HepG2 cells – cell-based, JC-1 fluorescence, 24 h, 100 nL compound, profiling panel (AID 1167). Also: test concentration not given here. Particulars: HepG2 mitochondrial potential, higher = more signal.
Test [17] in a line: JC-1 mitochondrial signal, unstimulated adipocytes – cell-based, JC-1 fluorescence, 3T3-L1 adipocytes, 24 h, 100 nL compound, profiling panel (AID 1168). Also: test concentration not given here. Particulars: JC-1 mitochondrial fluorescence, higher = more signal, called active from +8 up or from −8 down.
A short description of test [18]: JC-1 mitochondrial signal, unstimulated myeloma cells – cell-based, JC-1 fluorescence, RPMI8226, 24 h, 100 nL compound, profiling panel (AID 1169). Also: test concentration not given here. As to conditions: JC-1 mitochondrial potential fluorescence, higher = more signal.
The nature of test [19]: JC-1 mitochondrial signal, unstimulated MM1S myeloma – cell-based, JC-1 fluorescence, 24 h, 100 nL compound, profiling panel (AID 1170). Also: test concentration not given here. Particulars: MM1S mitochondrial potential, higher = more signal.
Test [20] can be described thus: resazurin metabolic signal in A549 cells – cell-based, resazurin fluorescence, 24 h, PK04 Diversity Set, profiling panel (AID 1171). Also: test concentration not given here. Particulars: A549 viability, higher = more signal, called active from +8 up or from −8 down.

Calls of active or inactive are those of the source.

NADPH oxidase 4 (Homo sapiens), sequence (Q9NPH5 whole entry, looked up): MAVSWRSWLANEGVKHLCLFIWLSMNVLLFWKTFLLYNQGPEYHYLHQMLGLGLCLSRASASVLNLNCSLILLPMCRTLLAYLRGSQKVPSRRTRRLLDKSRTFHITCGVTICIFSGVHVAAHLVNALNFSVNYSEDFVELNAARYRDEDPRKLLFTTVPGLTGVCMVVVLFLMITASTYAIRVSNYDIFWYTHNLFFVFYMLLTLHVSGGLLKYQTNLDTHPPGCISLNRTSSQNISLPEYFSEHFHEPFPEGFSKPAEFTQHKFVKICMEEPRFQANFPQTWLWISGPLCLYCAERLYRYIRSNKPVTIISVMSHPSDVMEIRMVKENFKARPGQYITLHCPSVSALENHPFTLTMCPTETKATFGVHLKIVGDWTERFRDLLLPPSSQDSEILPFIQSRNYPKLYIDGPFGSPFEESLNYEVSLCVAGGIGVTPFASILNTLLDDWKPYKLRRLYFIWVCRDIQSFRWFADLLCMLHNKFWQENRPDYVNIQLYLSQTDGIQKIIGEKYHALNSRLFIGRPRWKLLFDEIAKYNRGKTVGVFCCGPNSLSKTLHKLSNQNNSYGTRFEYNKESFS
NADPH oxidase 5 (Homo sapiens), sequence (Q96PH1 whole entry, looked up): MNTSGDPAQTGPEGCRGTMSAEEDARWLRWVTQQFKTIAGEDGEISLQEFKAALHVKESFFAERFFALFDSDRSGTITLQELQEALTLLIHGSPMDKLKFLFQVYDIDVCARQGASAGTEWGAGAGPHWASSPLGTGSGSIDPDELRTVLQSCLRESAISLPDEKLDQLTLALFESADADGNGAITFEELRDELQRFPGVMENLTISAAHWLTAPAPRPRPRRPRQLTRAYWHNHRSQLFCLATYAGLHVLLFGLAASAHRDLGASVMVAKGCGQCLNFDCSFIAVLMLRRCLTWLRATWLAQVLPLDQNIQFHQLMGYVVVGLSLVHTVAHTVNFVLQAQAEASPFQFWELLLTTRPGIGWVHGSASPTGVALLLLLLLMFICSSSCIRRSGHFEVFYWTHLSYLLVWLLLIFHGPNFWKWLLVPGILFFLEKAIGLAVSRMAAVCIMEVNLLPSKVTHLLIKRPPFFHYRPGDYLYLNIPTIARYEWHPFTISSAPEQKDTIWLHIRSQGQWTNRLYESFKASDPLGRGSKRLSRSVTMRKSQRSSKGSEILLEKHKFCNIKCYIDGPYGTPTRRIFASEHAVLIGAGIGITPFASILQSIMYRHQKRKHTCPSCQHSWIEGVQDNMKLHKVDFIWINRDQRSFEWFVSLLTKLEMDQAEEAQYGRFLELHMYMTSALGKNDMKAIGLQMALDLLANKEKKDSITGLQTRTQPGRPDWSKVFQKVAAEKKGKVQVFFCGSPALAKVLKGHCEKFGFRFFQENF

Turning to `Cc1ccc(/C=C/C=O)cc1`, the z-score is 1.24 (inactive) in [1]; 0.248 (inactive) in test [3]; 0.0672 (inactive) in test [4]; -0.0637 (inactive) in test [5]; 0.0324 (inactive) in test [6]; -0.139 in [7]. Also, the z-score in [8] was -0.225 (inactive); in [9], -0.104 (inactive); in test [10] it was 1.17; in test [11], 0.572; in test [12] it was -0.106; in test [13] it was 0.935. Also, the z-score in [14] was 0.858; in [15], 0.532; in test [16], 1.34; in test [17], -0.111 (inactive); in test [18], -0.758; in [19], 0.427. The z-score in [20] is -0.64 (inactive). For the same molecule, in test [2], the composite z-score is -0.22.

With `NC(=O)[C@@H]1[C@H]2C(=O)O[C@H](c3ccccc3)[C@H](c3ccccc3)N2[C@H](c2ccc(OCCO)cc2)[C@@]12C(=O)Nc1ccc(C#CC3=CCCCC3)cc12`, the z-score in test [1] was 1.96 (inactive); in [3], 3 (inactive); in [4] it was 0.651 (inactive); in test [5] it was -1.59 (inactive); in [6], -0.198 (inactive); in [7] it was 1.1. For the same molecule, the z-score in test [8] was 0.814 (inactive); in test [9], 0.68 (inactive); in [10] it was 2.3; in test [11] it was -0.985; in [12] it was 1.06; in test [13], -3.51. The z-score in test [14] was -3.28; in test [15], -4.06; in test [16], -2.81; in [17], 0.396 (inactive); in [18], -0.834; in [19], -1.71. In test [20], the z-score is -1.01 (inactive). Also, in [2], the composite z-score is 0.189.

For `CC(C)(C)OC(=O)CC[C@@]1(C(=O)N2CCCCC2)N=C(c2ccc(OCCCO)cc2)O[C@@H]1c1ccccc1`, the z-score in [1] is -0.56 (inactive); in test [3], 26.6 (active); in test [4], 19.2 (active); in [5], 1.79 (inactive); in test [6], 2.14 (inactive); in test [7] it was -0.354. For the same molecule, the z-score in test [8] was -2.08 (inactive); in test [9], 1.7 (inactive); in test [10], 0.0911; in test [11], -0.637; in test [12] it was 0.452; in test [13], 0.644. The z-score is -1.99 in test [14]; -2.22 in test [15]; 1.59 in test [16]; 0.0803 (inactive) in test [17]; -0.636 in test [18]; 0.0287 in [19]. The z-score in [20] is 0.894 (inactive). This molecule also came in with a composite z-score in test [2] of 0.349.

Turning to `COC(=O)[C@@]1(Cc2ccccc2)[C@H]2c3cc(C(=O)N4CCCC4)n(Cc4c(CO)[nH]cc(C)c4=O)c3C[C@H]2CN1C(=O)c1ccccc1`, the z-score is -1.73 (inactive) in test [1]; 0.315 (inactive) in [3]; 0.32 (inactive) in [4]; 1.27 (inactive) in [5]; 0.397 (inactive) in test [6]; -0.289 in test [7]. Also, the z-score in [8] is 0.562 (inactive); in test [9], -0.976 (inactive); in test [10] it was -2.9; in test [11], -1.45; in test [12] it was -0.412; in test [13] it was -0.844. For the same molecule, the z-score in test [14] is -0.662; in [15], -2.04; in [16], -0.401; in test [17], -0.276 (inactive); in test [18], -0.797; in test [19], -0.444. The z-score in [20] is 0.739 (inactive). Moreover, the composite z-score in test [2] was -0.0971.

Consider `O=C1C2C=CC(C(O)C=Cc3ccc([N+](=O)[O-])cc3)N(Nc3ccccc3F)C2C(=O)N1c1ccccc1` (stereo not given), for which the z-score is -1.37 (inactive) in test [1]; 13.1 (active) in test [3]; 3.11 (inactive) in test [4]; 0.105 (inactive) in test [5]; 1.59 (inactive) in test [6]; -0.832 in test [7]. Also, the z-score was -1.43 (inactive) in [8]; -3.02 (inactive) in [9]; -3.26 in test [10]; -0.212 in test [11]; -0.846 in test [12]; -0.0729 in [13]. Besides, the z-score is -1.45 in [14]; -0.343 in [15]; -1.33 in [16]; -1.55 (inactive) in test [17]; -0.22 in test [18]; -1.54 in test [19]. In addition, the z-score in test [20] was 0.0067 (inactive). Further, the composite z-score in [2] came out at 0.329.

Take `O=C1NC(=O)C2C1C=CC(C(O)c1ccc(I)cc1)N2Nc1ccc(Cl)cc1Cl` (stereo not given): the z-score in test [1] was -0.971 (inactive); in [3] it was 5.17 (inactive); in test [4] it was 0.872 (inactive); in test [5], -1.72 (inactive); in [6] it was -1.16 (inactive); in test [7], 1.22. Further, the z-score in test [8] was -0.204 (inactive); in test [9], -4.36 (inactive); in [10], -0.634; in test [11], -0.519; in [12], 0.53; in [13], -0.363. Besides, the z-score in test [14] is -3.83; in [15], -4.06; in [16] it was -2.51; in test [17], -1.25 (inactive); in [18], -0.984; in test [19], -1.09. Besides, the z-score in test [20] was -1.59 (inactive). In [2], this molecule came in with a composite z-score of 0.618.

For `O=C(O)[C@H]1C[C@H]2C(=O)N3CCC[C@H]3C(=O)N2[C@H]1c1ccc(O)cc1`, the z-score in test [1] was 0.852 (inactive); in test [3] it was 1.9 (inactive); in test [4], 0.0196 (inactive); in test [5] it was -6.59 (inactive); in test [6] it was 0.104 (inactive); in test [7] it was -0.275. Moreover, the z-score was 0.583 (inactive) in [8]; 0.16 (inactive) in test [9]; 0.932 in test [10]; 0.835 in [11]; 0.469 in test [12]; 0.0504 in test [13]. The z-score in [14] was -0.8; in test [15], 0.0046; in [16], 1.38; in [17], -0.0658 (inactive); in test [18], -0.703; in test [19], -0.22. Further, the z-score in test [20] is 0.799 (inactive). In addition, the composite z-score in [2] is -0.121.

Turning to `O=C1C2C=CC(C(O)C=Cc3ccc([N+](=O)[O-])cc3)N(n3cnnc3)C2C(=O)N1Cc1ccccc1` (stereo not given), the z-score is -0.892 (inactive) in [1]; 4.59 (inactive) in [3]; 1.03 (inactive) in [4]; 0.956 (inactive) in test [5]; 0.83 (inactive) in [6]; -0.584 in [7]. The z-score in [8] was -0.526 (inactive); in [9], -0.711 (inactive); in test [10] it was -0.3; in test [11] it was -0.915; in [12] it was 0.0646; in test [13], -0.129. Moreover, the z-score in test [14] was -0.232; in test [15], -1.03; in test [16] it was -1.07; in test [17], -0.566 (inactive); in test [18] it was 0.646; in test [19], -0.178. Further, the z-score in [20] was 0.367 (inactive). For the same molecule, in test [2], the composite z-score came out at 0.406.

For the molecule `CCCNC(=O)[C@@H]1c2ccccc2C(=O)N(Cc2ccccc2OC)[C@H]1c1ccc(CO)cc1`, the z-score in test [1] is 0.0817 (inactive); in [3], 2.32 (inactive); in test [4], 0.117 (inactive); in test [5] it was 0.297 (inactive); in [6], 0.0117 (inactive); in test [7], -0.439. For the same molecule, the z-score is 0.802 (inactive) in test [8]; 0.998 (inactive) in test [9]; 0.686 in [10]; 2.28 in [11]; -0.272 in test [12]; 1.52 in test [13]. In addition, the z-score in test [14] was 0.513; in test [15], 0.349; in [16] it was 1.67; in test [17] it was 0.776 (inactive); in test [18] it was 0.182; in test [19], -0.565. In addition, in test [20], the z-score is -0.0906 (inactive). Besides, the composite z-score in [2] was -0.0011.

The record behind these values is PubChem BioAssay.
